Compound activity from PubChem BioAssay.
Rows were chosen to be rich in hits. Some 31% of all compounds tested hit in one or more screens of this group.
CYP2C19 act: cytochrome P450 2C19 (human) activation; P33261; recombinant CYP2C19, luciferin-H EGE luminescence; stronger effect = higher value; 0 = fully inhibited enzyme, 1 = untreated enzyme; activation factor at 5 µM; 96,000 tested, under 10 active; AID 1025;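 active = activation factor of at least 2 at 5 µM in the primary screen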
CYP2C19 inh: blocks human cytochrome P450 2C19. P33261. CYP2C19 Supersomes, luciferin-H EGE luminescence, 30 min. inhibition, % at 5 µM. 96,000 compounds, 21% hits. AID 778;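 active = CYP2C19 inhibition above a set limit at 5 µM in the primary screen, cut at about 50% in these data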
CYP2C9 act: CYP2C9 (human) activation | AID 1024 | activation factor at 5 µM | P11712 | recombinant CYP2C9, luciferin-H conversion, luminescence; stronger effect = higher value; factor 1 = untreated enzyme, 0 = blocked | 96,000 compounds, 1.4% hits;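 active = activation factor of 2 or more for CYP2C9 at a 5 µM dose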
Target sequence (P11712 whole entry, looked up): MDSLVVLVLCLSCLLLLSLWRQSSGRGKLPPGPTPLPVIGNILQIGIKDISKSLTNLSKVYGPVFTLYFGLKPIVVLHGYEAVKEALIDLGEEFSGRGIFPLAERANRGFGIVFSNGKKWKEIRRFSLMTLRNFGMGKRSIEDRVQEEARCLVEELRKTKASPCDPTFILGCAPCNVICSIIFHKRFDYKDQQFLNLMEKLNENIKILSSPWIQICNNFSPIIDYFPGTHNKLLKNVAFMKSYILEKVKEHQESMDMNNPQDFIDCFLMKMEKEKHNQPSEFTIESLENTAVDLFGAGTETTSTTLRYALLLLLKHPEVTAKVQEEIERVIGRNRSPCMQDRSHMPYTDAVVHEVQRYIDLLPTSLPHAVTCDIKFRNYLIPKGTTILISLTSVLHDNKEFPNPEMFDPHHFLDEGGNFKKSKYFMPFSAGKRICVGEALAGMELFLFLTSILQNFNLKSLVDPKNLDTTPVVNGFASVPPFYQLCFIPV
PLAP activator: activators of human placental alkaline phosphatase. 96,000 compounds, 1.2% hits. purified PLAP enzyme, luminescent substrate read-out; stronger effect = higher value. P05187. activation fold at 20 µM; in the data active = activation fold above about 2
CYP2C9 inhib: inhibitors of human CYP2C9 | CYP2C9 Supersomes, luciferin-H conversion, luminescence | 96,000 compounds, 20% hits | AID 777 | inhibition, % at 5 µM | P11712;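 active = blocking of liver enzyme CYP2C9 beyond about 50% at 5 µM, limit read from the data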
Of the large screens only hits and unclear results are named; the others gave an inactive call.

O=C(Nc1ccccc1)c1ccc(S(=O)(=O)N2CCOCC2)cc1	none
CCCC(C)C(=O)Nc1cccc(NC(C)=O)c1 (stereo not drawn)	none
O=C(NCCC1=CCCCC1)c1ccc(Br)o1	CYP2C19 inh 90, CYP2C9 inhib 59
O/N=C(/CCc1ccccc1)C1(O)CCCCC1	CYP2C19 inh 81, CYP2C9 inhib 59
N#Cc1ccc2ccn(CC(=O)NCc3ccccc3)c2c1	CYP2C19 inh 87, CYP2C9 inhib 59
COC(=O)C(NC(=O)c1ccc(F)cc1)(Nc1nc(C)cs1)C(F)(F)F (stereo not drawn)	none
CN1CCOCCOCCN(C)C1=O	none
Cc1nn(C(=O)c2cc3sccc3[nH]2)c(C)c1C	none
COc1cccc(NC(=O)Cc2ccccc2)c1	CYP2C19 inh 94.0
CSc1nc(Sc2ccccc2Cl)c2ccccc2n1	none
O=c1cc(-c2ccccc2)nc(SCc2ccccc2)[nH]1	none
COc1ccc(C(c2nnnn2Cc2ccccc2)N2CCN(c3nc4ccccc4s3)CC2)cc1 (stereo not drawn)	CYP2C19 inh 54.1, CYP2C9 inhib 62.6
Cc1ccc2oc(C(=O)NCc3ccc4c(c3)OCO4)c(C)c2c1	none
Cc1c(C(=O)NCc2cccnc2)sc2ncn(CC(=O)N3CCCCC3C)c(=O)c12 (stereo not drawn)	none
Cn1cccc1C(=O)N1CCN(c2cccc(C(F)(F)F)c2)CC1	CYP2C19 inh 76
Cn1nc(-c2ccccc2F)c2cc(C(=O)Nc3ccc4c(c3)OCCO4)sc21	CYP2C9 inhib 81
